PubChem BioAssay (NCATS)
Records with an inconclusive call do not appear. Calls of active or inactive are those of the source. Calls follow the shape of the dose curve; as a rule, active = well fitted curve in the direction sought with a large enough effect; inconclusive = small, poorly fitted or top-dose-only effect, or another doubt; inactive = no such curve, though single readings can be large; an effect the other way counts as inactive or inconclusive.

Experiments:
[1] = target: Metallo-beta-lactamase type 2 (Klebsiella pneumoniae) (UniProt C7C422); test: qHTS to identify inhibitors of the New Delhi Metallo-beta-lactamase (NDM): assay validation screen against the NCATS LOPAC Collection (AID 1794843);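 also: nitrocefin turnover by NDM-1 measured as 485 nm absorbance at plateau; series mostly up to about 38 µM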
Summary of the method: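 NDM-1 at 2 nM final in 50 mM HEPES pH 7.0, 1 uM ZnSO4, 0.01% Tween20, preincubated with LOPAC compounds pinned in DMSO; 50 uM nitrocefin (stock) added. Hydrolysis read as absorbance at 485 nm in the plateau phase.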

[2] = target: Glutathione peroxidase 1 (Homo sapiens) (UniProt P07203); test: Primary qHTS Assay for Inhibitors of Recombinant Selenoprotein Glutathione Peroxidase 1 (GPX1) (AID 1845191); also: nearly all actives have a fitted effect of over 65% in size
Summary of the method: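 GPX1 10 nM, GR 100 nM, GSH 1 mM, NADPH 0.5 mM, CHP 0.5 mM (final). 30-min cpd preincubation, RT. Ex340/Em450 read t=0, t=15 min.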

[3] = target: Phospholipid hydroperoxide glutathione peroxidase GPX4 (Homo sapiens) (UniProt P36969); test: Primary qHTS Assay for Inhibitors of Recombinant Selenoprotein Glutathione Peroxidase 4 (GPX4) (AID 1845192); also: nearly all actives have a fitted effect of over 65% in size
Summary of the method: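 qHTS, GR-coupled: GPX4 200 nM + cpd 30 min RT → GSH 1 mM, NADPH 0.5 mM, GR 100 nM → CHP 0.5 mM start; fluor 340/450 at t0 and t15 min; no-enzyme wells as control.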

Measured: Potency

Phospholipid hydroperoxide glutathione peroxidase GPX4 (Homo sapiens), sequence (P36969 whole entry, looked up): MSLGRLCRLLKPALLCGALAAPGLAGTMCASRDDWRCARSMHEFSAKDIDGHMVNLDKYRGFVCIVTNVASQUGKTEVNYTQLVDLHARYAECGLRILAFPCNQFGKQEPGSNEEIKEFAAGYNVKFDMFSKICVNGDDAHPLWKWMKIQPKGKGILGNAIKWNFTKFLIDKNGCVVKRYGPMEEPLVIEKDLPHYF
Glutathione peroxidase 1 (Homo sapiens), sequence (P07203 whole entry, looked up): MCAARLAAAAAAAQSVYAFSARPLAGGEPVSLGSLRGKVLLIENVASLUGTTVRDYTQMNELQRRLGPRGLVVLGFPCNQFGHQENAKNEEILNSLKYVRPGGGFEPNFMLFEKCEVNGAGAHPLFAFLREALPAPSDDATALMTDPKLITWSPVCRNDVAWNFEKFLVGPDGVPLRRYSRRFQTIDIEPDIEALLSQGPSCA
Metallo-beta-lactamase type 2 (Klebsiella pneumoniae), sequence (C7C422 whole entry, looked up): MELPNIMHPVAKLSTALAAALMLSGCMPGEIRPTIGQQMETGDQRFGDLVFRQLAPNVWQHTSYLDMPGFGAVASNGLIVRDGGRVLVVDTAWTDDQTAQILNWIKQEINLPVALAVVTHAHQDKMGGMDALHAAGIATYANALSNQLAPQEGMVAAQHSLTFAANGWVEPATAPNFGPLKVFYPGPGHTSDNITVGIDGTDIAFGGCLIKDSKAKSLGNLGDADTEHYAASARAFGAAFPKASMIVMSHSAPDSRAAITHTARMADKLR

CCCN(CCC)C1Cc2cc(OC)c(OC)cc2C1
inactive: all assays above

CCCCCCCCCCCCCC(=O)O[C@@H]1[C@@H](C)[C@@]2(O)[C@@H](C=C(CO)C[C@@]3(O)C(=O)C(C)=C[C@@H]23)C2C(C)(C)[C@@]21OC(C)=O (some centres not stated)
inactive: all assays above

C[N+]1(C)CCOC(O)(c2ccc(-c3ccc(C4(O)C[N+](C)(C)CCO4)cc3)cc2)C1 (configuration not stated)
inactive: all assays above

CCCN1CCC[C@@H](c2cccc(O)c2)C1
inactive: all assays above

O=S1(=O)N(CCN2CC=C(c3c[nH]c4cc(F)ccc34)CC2)c2cccc3c2N1CCC3
inactive: all assays above

CCCN1CC[C@@H]2c3cc(O)ccc3CC[C@@H]21
inactive: all assays above

NC(=O)CI
inactive: all assays above

c1ccc2c(N3CCNCC3)cccc2c1
inactive: all assays above

CN1CC[C@@]2(C)c3cc(OC(=O)Nc4ccccc4)ccc3N(C)[C@@H]12
inactive: all assays above

C[N+](C)(C)CCOC(=O)CBr
inactive: all assays above

COC(=O)N1CCN(C(=O)Cc2ccc(Cl)c(Cl)c2)C(CN2CCCC2)C1 (configuration not stated)
inactive: all assays above

CC(C)(C)OC(=O)NC1[C@H]2CNC[C@@H]12 (some centres not stated)
inactive: all assays above

O=[N+]([O-])/C=C/c1ccc2c(c1)OCO2
inactive: all assays above

C[N+]1(C)C2CCC1CC(OC(=O)c1c[nH]c3ccccc13)C2 (configuration not stated)
inactive: all assays above
